# Laboratory results taken from the emibetuzumab library of Makowski et al. (2022).
# The list shows a part of the results. No count for the full screen is at hand.
# B1: VH:VL chains; a variant is named by its letters at X, in order (parent)
# chain 1: QVQLVQSGAEVKKPGASVKVSCKASGYTFTDYXMHWVRQAPGQGLEWMGXVNPNXXXTTYNQKFEGRVTMTTDTSTSTAYMELRSLRSDDTAVYYCARXNXLDXWGQGTTVTVSS
# chain 2: DIQMTQSPSSLSASVGDRVTITCSVSSSVSSIYLHWYQQKPGKAPKLLIYSTSNLASGVPSRFSGSGSGTDFTLTISSLQPEDFATYYCQVYSGYPLTFGGGTKVEIK
# Variants of: B1
# Experiment: yeast display scFab, FACS + sequencing
# Conditions: with MET
# Outline: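 For FACS, yeast displaying a heavy-chain CDR mutant scFab library were labelled with 1 nM HGFR-Fc and anti-Myc (PBSB, 1% milk, 3 h, room temperature), and the top 50% antigen-positive cells were gated. Input and round-3 sorted populations were deep sequenced in two replicates. The binding call was positive for sequences occurring in both antigen-positive samples and negative for sequences occurring only in input.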
row,Variant,antigen binding call
1,VTTKSYLV,no binding
2,DAARGDGV,no binding
3,VKTGGSLD,no binding
4,VRTGDSLD,binds
5,VRKGGSLD,binds
6,VRAGSSWD,binds
7,VRTGDDGV,no binding
8,VAGTGSLD,no binding
9,AETKGFAV,no binding
10,VKGASDVA,no binding
11,VRAGADVA,no binding
12,YTGTSSGA,no binding
13,YGGRAAGA,no binding
14,YRGGASGA,binds
15,YEGGTSGA,no binding
16,YRGRASGA,binds
17,YRAGAAVA,binds
18,YRAAGSGA,binds
19,VEEEGDAV,no binding
20,DRAGDAGA,no binding
21,SREAASLA,no binding
22,YRGANSGA,no binding
23,YRARSAGA,binds
24,YRARSSGA,binds

row,Variant,antigen binding call
1,YRAGSSGA,binds
2,YRAGASLA,binds
3,DRAGDSGA,no binding
4,DEGGDAGD,no binding
5,VAEKGDAA,no binding
6,VEKGGDWD,no binding
7,FKGEGDVY,no binding
8,VKTGGDVA,no binding
9,YRAGASGA,binds
10,YRKEAAAA,binds
11,YRKEGAAA,binds
12,YRKGSAAA,binds
13,DAKEGAAA,no binding
14,VAEAAVGD,no binding
15,AETKGDWV,no binding
16,VEGTSAVY,no binding
17,VKKEDDVV,no binding
18,VAGGGAAV,no binding
19,VEGGGFAY,no binding
20,VREGAAAV,no binding
21,VRGTGAVY,no binding
22,VRAGGDWV,no binding
23,VRAGGAWV,binds
24,VRGGGAAV,binds

row,Variant,antigen binding call
1,VRGGGAAY,binds
2,VRGGGAWV,binds
3,VRGAGAWV,no binding
4,DTTGSAVV,no binding
5,FTGTSDLY,no binding
6,FRGRGSWS,binds
7,FRGRGAWS,binds
8,FRGRGSVS,binds
9,FRGRDFGS,no binding
10,FEATASWS,no binding
11,FRGRDYGS,no binding
12,FRGRDSWS,binds
13,AGGGNDGA,no binding
14,VTGGDDWY,no binding
15,AARADAVV,no binding
16,FRGRGALS,binds
17,FRGRGAAS,binds
18,FRGRGFLS,no binding
19,FRGRGSLS,binds
20,FRGRGAGS,binds
21,FRGRGDLS,no binding
22,SGKKSSGV,no binding
23,VEGTSAVF,no binding
24,FRGRASLS,binds

row,Variant,antigen binding call
1,YRRRGFGY,binds
2,DRERGDGY,no binding
3,YRRRGAGY,binds
4,YAAKSDGY,no binding
5,YRRRGVGY,binds
6,YRRRGDGY,binds
7,FAAAGFVA,no binding
8,VKREAVGV,no binding
9,YRRRGSGY,binds
10,YRRRGFGS,binds
11,YAREAALS,no binding
12,VREGDYLS,no binding
13,DREEGAGS,no binding
14,YRTRGALS,binds
15,YRTGAALS,binds
16,SRTRGFGS,no binding
17,VRTRGALS,binds
18,DAEESDGA,no binding
19,DGTKSYGV,no binding
20,VTGGDDWV,no binding
21,FAEGAAAV,no binding
22,DKTGDAAV,no binding
23,FKTGGAAV,binds
24,FKTESAAV,binds

row,Variant,antigen binding call
1,YTTGGAAV,no binding
2,FKTKSDAV,no binding
3,AKTKSDVA,no binding
4,DATGGDVY,no binding
5,VAEKGDWY,no binding
6,FGKEDSVD,no binding
7,FRTGDSVD,binds
8,FRTGDSWD,binds
9,FATTDSVD,no binding
10,YARADDVA,no binding
11,YRAKGSSS,binds
12,VEAGDSSS,no binding
13,VKAGDAWS,no binding
14,YRRKGSSS,binds
15,FGAKGSSS,no binding
16,YRAGDSSS,binds
17,VKAGDSSS,binds
18,SEGTSAVF,no binding
19,DTKAASSS,no binding
20,DKERGDLV,no binding
21,DTRTAYGF,no binding
22,YRAKSSSS,binds
23,YRAEGSSS,binds
24,VKGRADVF,no binding

row,Variant,antigen binding call
1,DRGGDDVY,no binding
2,YRGGDSAY,binds
3,DREEGSSY,no binding
4,YRGGDSSY,binds
5,DRGGDDWY,no binding
6,YAGGDFAY,no binding
7,ARGKASSY,no binding
8,YRGGDDLY,no binding
9,YRAGGSSY,binds
10,DRREGYGA,no binding
11,DTTRDDSD,no binding
12,VTTKSDWV,no binding
13,AGKGGFAY,no binding
14,VEARNDWA chain 1 M81I,no binding
15,FRRGGAWD,binds
16,VETKGDWD,no binding
17,YRRGGAWD,binds
18,YETKGDWD,no binding
19,AETKGDWD,binds
20,YRRRGAWD,binds
21,DTEGGSAS,no binding
22,DEGGTAVV,no binding
23,DGARNAAA,no binding
24,DEGGTAGV,no binding

row,Variant,antigen binding call
1,DEGGTDLD,no binding
2,DATEDDSA,no binding
3,YRRRGDWD,binds
4,YRRRGDWY,binds
5,YTKRGDWD,no binding
6,FRRRGDWY,no binding
7,YTRGADWY,no binding
8,YRGKGAWS,binds
9,YRGKGSWS,binds
10,DEEASSWA,no binding
11,DTGTGDVA,no binding
12,VEAGDAVA,no binding
13,VRRGDSVA,binds
14,VRARGVVA,no binding
15,VRRGDFWA,no binding
16,VRAGGSVA,binds
17,VKRGDDVA,no binding
18,VRAGDDGA,no binding
19,VEAGDDGA,no binding
20,VRATGSVY,no binding
21,VTAGDDVA,no binding
22,VRAGDAGA,binds
23,VRAGDSVA,binds
24,VGGRADGF,no binding

row,Variant,antigen binding call
1,SKTKSDGA,no binding
2,DAGGAAGD,no binding
3,ATTKSAVA,no binding
4,FRAEGSVA,binds
5,VRAEGSVA,binds
6,YKAGDSVA,binds
7,VKAGDDVA,no binding
8,VRRASSVA,binds
9,VTRGADAV,no binding
10,SGAGDYSD,no binding
11,VRAGDSSA,binds
12,VRGTGFGA,no binding
13,VEAGDSSA,no binding
14,VRAGGFGA,binds
15,VTGGDSSA,no binding
16,VAEKGFGA,no binding
17,VKTGGDVF,no binding
18,YRGAGYAA,no binding
19,YRGAGAGA,binds
20,VAGAGAGA,no binding
21,YRGASAAA,binds
22,YRGAGAAA,binds
23,AGGGNDVV,no binding
24,FEERNSLD,no binding

row,Variant,antigen binding call
1,FKRRSSGD,binds
2,FKKGSSGV,binds
3,FKRRSFGS,no binding
4,FKEGNSLD,no binding
5,FKKGSSLD,binds
6,FKARDSGD,no binding
7,FKRGSSLD,binds
8,SEGADAGD,no binding
9,SEGGDAWV,no binding
10,FKKEGYGD,no binding
11,FKKGSSGD,binds
12,FKKGSVGD,no binding
13,FKKGSSWD,binds
14,VGGGNDLA chain 1 R87K,no binding
15,FRAGSAWS,binds
16,FRAGGAWS,binds
17,DAAKNDAV,no binding
18,DGGKNDGV,no binding
19,VEGGADVF,no binding
